A number with no mark means an inactive call.
Tests used:
Test in all cases: log2 ratio of Biotin-Ahx-Ub-VS probe labelling (fragment/DMSO); higher = less target engagement (more negative = stronger competition), active = hit call of the paper (q ≤ 0.05, log2 ratio ≤ -1)
Conditions in all cases: compound concentration: 200 uM; treatment time: 3 h
ALG13 = target: T1, ALG13 (UniProt Q9NP73)
T1 sequence (whole entry): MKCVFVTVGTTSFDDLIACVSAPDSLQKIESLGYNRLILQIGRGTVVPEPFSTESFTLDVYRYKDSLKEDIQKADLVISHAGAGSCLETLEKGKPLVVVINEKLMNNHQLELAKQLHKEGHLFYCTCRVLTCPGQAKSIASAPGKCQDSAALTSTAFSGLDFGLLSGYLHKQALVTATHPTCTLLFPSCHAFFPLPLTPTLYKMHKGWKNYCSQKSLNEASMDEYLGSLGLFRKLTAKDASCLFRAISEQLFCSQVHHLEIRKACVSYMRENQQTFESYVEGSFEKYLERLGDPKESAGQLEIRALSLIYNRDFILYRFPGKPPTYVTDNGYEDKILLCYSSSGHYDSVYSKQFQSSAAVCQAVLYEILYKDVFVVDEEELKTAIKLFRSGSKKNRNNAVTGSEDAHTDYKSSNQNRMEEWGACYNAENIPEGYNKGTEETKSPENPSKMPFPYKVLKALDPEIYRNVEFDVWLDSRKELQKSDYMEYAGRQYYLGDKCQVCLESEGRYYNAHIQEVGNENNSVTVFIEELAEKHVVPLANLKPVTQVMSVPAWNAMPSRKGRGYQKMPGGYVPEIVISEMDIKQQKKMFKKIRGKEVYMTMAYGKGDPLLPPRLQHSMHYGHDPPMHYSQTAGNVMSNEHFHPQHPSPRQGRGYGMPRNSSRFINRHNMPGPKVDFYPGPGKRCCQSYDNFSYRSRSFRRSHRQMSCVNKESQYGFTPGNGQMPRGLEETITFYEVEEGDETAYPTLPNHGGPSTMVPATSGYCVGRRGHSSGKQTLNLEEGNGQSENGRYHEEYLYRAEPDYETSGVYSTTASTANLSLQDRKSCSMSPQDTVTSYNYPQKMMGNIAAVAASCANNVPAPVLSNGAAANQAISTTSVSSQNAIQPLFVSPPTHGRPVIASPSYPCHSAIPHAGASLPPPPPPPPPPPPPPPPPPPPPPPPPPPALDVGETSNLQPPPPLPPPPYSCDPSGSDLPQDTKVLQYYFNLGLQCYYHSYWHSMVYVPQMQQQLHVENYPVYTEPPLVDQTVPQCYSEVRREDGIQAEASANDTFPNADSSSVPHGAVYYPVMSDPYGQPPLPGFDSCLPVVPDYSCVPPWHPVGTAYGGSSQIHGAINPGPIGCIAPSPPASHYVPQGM
Procedure, shortened: (§1)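 HEK293T lysate, 495 µg per sample in Tris/CHAPS/IGEPAL buffer with protease inhibitors, was treated in triplicate with fragment at 200 µM or vehicle for 3 h and then with Biotin-Ahx-Ub-VS at 0.5 µM final for 1 h. Labelled DUBs were NeutrAvidin-enriched, digested with LysC and trypsin, and run by diaPASEF LC-MS/MS. Spectronaut label-free quantities were global-median-normalised, and values are average log2 fragment/vehicle ratios by unpaired t-test on proteins with ≥2 unique peptides.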

ATXN3 = ATXN3 (UniProt P54252)
Procedure, shortened: as §1

BAP1 = target: T2, BAP1 (UniProt Q92560)
T2 sequence (whole entry): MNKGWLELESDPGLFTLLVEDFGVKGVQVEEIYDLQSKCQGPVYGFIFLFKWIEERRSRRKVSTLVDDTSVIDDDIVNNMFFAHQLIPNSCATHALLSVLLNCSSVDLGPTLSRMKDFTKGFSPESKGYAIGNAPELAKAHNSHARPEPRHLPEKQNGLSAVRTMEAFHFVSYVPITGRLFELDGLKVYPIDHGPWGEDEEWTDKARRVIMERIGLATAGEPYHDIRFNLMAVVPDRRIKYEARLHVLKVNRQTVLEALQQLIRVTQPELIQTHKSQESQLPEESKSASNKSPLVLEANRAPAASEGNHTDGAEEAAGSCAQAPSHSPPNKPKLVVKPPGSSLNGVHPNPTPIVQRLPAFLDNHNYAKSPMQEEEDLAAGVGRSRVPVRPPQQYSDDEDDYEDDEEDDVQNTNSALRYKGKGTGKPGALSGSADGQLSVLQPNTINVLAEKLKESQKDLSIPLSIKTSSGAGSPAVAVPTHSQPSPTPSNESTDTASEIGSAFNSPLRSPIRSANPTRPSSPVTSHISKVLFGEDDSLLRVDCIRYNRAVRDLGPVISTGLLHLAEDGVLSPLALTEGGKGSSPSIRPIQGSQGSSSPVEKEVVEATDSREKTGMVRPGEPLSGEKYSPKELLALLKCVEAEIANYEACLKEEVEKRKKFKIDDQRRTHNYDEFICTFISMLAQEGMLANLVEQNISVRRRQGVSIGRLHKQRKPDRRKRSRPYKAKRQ
Procedure, shortened: as §1

EIF3F = EIF3F (UniProt O00303)
Procedure, shortened: as §1

EIF3H = EIF3H (UniProt O15372)
Procedure, shortened: as §1

FAM105A = target: T3, FAM105A (UniProt Q9NUU6)
T3 sequence (whole entry): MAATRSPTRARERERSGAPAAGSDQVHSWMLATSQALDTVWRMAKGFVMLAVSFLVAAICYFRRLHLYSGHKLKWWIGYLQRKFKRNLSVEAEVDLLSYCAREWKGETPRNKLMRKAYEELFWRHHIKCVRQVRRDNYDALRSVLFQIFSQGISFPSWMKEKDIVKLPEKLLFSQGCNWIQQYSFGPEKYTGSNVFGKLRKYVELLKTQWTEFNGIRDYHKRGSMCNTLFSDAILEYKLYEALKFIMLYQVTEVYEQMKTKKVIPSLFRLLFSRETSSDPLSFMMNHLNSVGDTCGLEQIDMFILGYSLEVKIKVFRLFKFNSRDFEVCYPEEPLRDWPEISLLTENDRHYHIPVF
Procedure, shortened: as §1

OTUB1 = OTUB1 (UniProt Q96FW1)
Procedure, shortened: as §1

OTUD4 = target: T4, OTUD4 (UniProt Q01804)
T4 sequence (whole entry): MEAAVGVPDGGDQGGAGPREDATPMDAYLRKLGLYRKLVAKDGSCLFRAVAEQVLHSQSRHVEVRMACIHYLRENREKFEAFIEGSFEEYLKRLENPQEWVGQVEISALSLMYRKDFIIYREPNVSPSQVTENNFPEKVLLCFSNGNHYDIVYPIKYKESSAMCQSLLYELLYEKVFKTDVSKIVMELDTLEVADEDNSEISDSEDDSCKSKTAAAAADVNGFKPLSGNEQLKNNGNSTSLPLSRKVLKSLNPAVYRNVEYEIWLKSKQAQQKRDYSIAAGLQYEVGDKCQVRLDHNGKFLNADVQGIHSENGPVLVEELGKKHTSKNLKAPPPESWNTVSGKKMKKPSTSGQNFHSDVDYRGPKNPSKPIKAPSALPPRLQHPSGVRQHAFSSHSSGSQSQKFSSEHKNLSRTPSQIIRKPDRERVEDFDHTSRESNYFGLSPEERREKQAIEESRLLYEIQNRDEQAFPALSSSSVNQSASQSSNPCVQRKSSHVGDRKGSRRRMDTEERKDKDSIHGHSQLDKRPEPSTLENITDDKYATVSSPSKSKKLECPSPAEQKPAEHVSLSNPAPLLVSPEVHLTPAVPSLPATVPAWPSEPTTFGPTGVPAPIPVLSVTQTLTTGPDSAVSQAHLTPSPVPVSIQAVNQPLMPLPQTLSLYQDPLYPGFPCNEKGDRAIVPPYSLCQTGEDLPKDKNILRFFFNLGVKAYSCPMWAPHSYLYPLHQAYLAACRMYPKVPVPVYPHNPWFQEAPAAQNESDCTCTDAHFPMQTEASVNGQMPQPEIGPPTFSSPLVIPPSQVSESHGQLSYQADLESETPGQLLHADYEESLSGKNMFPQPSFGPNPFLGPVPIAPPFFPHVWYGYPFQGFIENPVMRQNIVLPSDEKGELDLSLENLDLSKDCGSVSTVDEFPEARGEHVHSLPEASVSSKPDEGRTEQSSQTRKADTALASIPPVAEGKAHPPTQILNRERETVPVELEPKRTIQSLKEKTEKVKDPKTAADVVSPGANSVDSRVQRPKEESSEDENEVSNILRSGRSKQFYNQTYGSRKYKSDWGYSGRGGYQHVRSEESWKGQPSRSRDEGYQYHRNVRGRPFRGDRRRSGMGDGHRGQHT
Procedure, shortened: as §1

OTUD5 = target: T5, OTUD5 (UniProt Q96G74)
T5 sequence (whole entry): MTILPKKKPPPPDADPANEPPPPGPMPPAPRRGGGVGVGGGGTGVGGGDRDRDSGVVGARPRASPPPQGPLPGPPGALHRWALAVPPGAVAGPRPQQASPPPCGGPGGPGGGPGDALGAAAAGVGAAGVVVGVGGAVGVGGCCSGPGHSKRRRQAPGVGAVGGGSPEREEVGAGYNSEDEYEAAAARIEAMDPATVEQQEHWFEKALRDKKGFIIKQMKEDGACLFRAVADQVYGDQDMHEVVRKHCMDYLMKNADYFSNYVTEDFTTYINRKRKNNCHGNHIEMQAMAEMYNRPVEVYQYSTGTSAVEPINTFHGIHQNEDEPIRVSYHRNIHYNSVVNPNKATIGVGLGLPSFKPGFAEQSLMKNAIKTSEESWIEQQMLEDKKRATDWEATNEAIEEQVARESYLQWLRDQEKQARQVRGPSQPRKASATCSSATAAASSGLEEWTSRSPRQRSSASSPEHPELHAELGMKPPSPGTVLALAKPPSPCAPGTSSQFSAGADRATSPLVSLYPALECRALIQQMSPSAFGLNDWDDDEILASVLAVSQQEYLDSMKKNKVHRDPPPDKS
Procedure, shortened: as §1

Sequence of EIF3F (O00303 whole entry): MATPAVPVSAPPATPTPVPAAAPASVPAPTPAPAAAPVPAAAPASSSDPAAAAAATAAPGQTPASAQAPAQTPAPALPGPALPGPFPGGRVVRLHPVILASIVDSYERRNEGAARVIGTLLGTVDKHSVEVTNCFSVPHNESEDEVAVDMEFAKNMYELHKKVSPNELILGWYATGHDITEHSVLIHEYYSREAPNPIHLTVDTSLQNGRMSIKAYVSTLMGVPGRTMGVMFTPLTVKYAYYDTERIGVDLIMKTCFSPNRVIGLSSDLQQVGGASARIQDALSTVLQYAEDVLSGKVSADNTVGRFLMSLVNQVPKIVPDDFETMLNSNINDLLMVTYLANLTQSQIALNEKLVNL
Sequence of OTUB1 (Q96FW1 whole entry): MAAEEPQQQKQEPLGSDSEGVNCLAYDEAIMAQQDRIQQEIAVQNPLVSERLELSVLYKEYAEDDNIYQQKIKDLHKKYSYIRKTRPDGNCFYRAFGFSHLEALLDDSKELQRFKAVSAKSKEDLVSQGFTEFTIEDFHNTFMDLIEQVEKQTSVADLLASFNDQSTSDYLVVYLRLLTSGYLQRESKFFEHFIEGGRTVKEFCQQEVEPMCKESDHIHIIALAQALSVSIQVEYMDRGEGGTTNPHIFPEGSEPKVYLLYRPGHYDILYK
Sequence of ATXN3 (P54252 whole entry): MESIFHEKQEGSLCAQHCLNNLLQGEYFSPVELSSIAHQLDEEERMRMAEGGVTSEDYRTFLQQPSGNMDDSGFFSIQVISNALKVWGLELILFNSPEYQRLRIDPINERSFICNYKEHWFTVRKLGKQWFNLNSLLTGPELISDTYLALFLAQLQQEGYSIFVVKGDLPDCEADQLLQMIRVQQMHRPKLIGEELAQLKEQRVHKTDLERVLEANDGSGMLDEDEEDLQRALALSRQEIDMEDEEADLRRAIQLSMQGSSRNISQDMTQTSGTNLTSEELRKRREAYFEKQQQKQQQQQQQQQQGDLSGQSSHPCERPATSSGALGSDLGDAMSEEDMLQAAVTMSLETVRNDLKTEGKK
Sequence of EIF3H (O15372 whole entry): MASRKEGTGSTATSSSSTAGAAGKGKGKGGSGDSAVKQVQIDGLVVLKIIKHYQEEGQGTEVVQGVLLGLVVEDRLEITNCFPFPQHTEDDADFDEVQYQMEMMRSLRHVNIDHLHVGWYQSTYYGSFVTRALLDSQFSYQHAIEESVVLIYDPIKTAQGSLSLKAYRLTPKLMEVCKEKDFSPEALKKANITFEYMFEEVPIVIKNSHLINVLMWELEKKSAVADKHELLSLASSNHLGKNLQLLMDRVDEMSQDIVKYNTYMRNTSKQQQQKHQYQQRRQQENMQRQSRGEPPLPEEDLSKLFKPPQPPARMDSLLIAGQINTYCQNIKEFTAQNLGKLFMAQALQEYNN

Cc1noc(C)c1CNC(=O)CCl
log2 ratio of Biotin-Ahx-Ub-VS probe labelling (ALG13): -0.968 | log2 ratio of Biotin-Ahx-Ub-VS probe labelling (ATXN3): -0.884 | log2 ratio of Biotin-Ahx-Ub-VS probe labelling (BAP1): -2.03 (active) | log2 ratio of Biotin-Ahx-Ub-VS probe labelling (EIF3F): -0.561 | log2 ratio of Biotin-Ahx-Ub-VS probe labelling (EIF3H): 0.0244 | log2 ratio of Biotin-Ahx-Ub-VS probe labelling (FAM105A): 0.341 | log2 ratio of Biotin-Ahx-Ub-VS probe labelling (OTUB1): -0.618 | log2 ratio of Biotin-Ahx-Ub-VS probe labelling (OTUD4): -0.737 | log2 ratio of Biotin-Ahx-Ub-VS probe labelling (OTUD5): -0.764

N#Cc1ccc(CNC(=O)CCl)cc1
log2 ratio of Biotin-Ahx-Ub-VS probe labelling (ALG13): -0.583 | log2 ratio of Biotin-Ahx-Ub-VS probe labelling (ATXN3): -0.171 | log2 ratio of Biotin-Ahx-Ub-VS probe labelling (BAP1): -3.38 (active) | log2 ratio of Biotin-Ahx-Ub-VS probe labelling (EIF3F): -0.0324 | log2 ratio of Biotin-Ahx-Ub-VS probe labelling (EIF3H): 0.142 | log2 ratio of Biotin-Ahx-Ub-VS probe labelling (FAM105A): -0.00692 | log2 ratio of Biotin-Ahx-Ub-VS probe labelling (OTUB1): -0.0861 | log2 ratio of Biotin-Ahx-Ub-VS probe labelling (OTUD4): -0.138 | log2 ratio of Biotin-Ahx-Ub-VS probe labelling (OTUD5): -0.348

O=C(CCl)N1CCOC2(CCC2)CC1
log2 ratio of Biotin-Ahx-Ub-VS probe labelling (ALG13): -0.588 | log2 ratio of Biotin-Ahx-Ub-VS probe labelling (ATXN3): -0.29 | log2 ratio of Biotin-Ahx-Ub-VS probe labelling (BAP1): -0.305 | log2 ratio of Biotin-Ahx-Ub-VS probe labelling (EIF3F): -0.12 | log2 ratio of Biotin-Ahx-Ub-VS probe labelling (EIF3H): 0.0846 | log2 ratio of Biotin-Ahx-Ub-VS probe labelling (FAM105A): -0.0165 | log2 ratio of Biotin-Ahx-Ub-VS probe labelling (OTUB1): -0.14 | log2 ratio of Biotin-Ahx-Ub-VS probe labelling (OTUD4): -0.374 | log2 ratio of Biotin-Ahx-Ub-VS probe labelling (OTUD5): -0.595

CS(=O)(=O)N1CCCN(C(=O)CCl)CC1
log2 ratio of Biotin-Ahx-Ub-VS probe labelling (ALG13): -0.306 | log2 ratio of Biotin-Ahx-Ub-VS probe labelling (ATXN3): -0.428 | log2 ratio of Biotin-Ahx-Ub-VS probe labelling (BAP1): -0.451 | log2 ratio of Biotin-Ahx-Ub-VS probe labelling (EIF3F): -0.0174 | log2 ratio of Biotin-Ahx-Ub-VS probe labelling (EIF3H): 0.332 | log2 ratio of Biotin-Ahx-Ub-VS probe labelling (FAM105A): -0.12 | log2 ratio of Biotin-Ahx-Ub-VS probe labelling (OTUB1): -0.478 | log2 ratio of Biotin-Ahx-Ub-VS probe labelling (OTUD4): -0.3 | log2 ratio of Biotin-Ahx-Ub-VS probe labelling (OTUD5): -0.335
